# Measured values as given in PubChem BioAssay (Tox21).
# Results filed as inconclusive are left out. A structure can be active in one record and inactive in another. The source made the active and inactive calls. Calls come from the whole dose curve; as a rule, active = well fitted cell-killing curve with a large enough effect in the repeat runs; inconclusive = weak or mixed curves, or effect the other way; inactive = flat fitted curve, though single readings scatter.
# Assay: qHTS RealTime-Glo MT Cell Viability Assay in HEK293 cells - 32 hour (AID 1224868); note: nearly all actives have a fitted effect of over 50% in size; for activity change, negative = cytotoxic: top concentration of the series differs between compounds
# Conditions: RealTime-Glo luminescence; series mostly up to 76.8 µM; activity change, negative = cytotoxic: at the top concentration
# Description: National Center for Advancing Translational Sciences [NCATS]
# NIH Chemical Genomics Center [NCGC]
# U.S. Environmental Protection Agency [EPA]
# National Institutes of Environmental Health Sciences [NIEHS]
# National Toxicology Program [NTP]
# U.S. Food and Drug Administration [FDA]
# Measure of cell viability is critical in the cell-base assay. Analysis of cell viability is necessary for the characterization of cell responses to cytotoxic drugs and environmental stress. A RealTime-Glo MT Cell Viability Assay to monitor cell viability in real time of continues cell culture during 40 hours of compound treatment was used to screen Tox21 10K library compounds in Hek293 cells. The RealTime-Glo MT Cell Viability Assay is a nonlytic, homogeneous, bioluminescent method to measure cell viability in real time using a simple, plate-based method. The assay involves adding NanoLuc luciferase and a cell-permeant prosubstrate to cells in culture. Viable cells reduce the proprietary prosubstrate to generate a substrate for NanoLuc luciferase. This substrate diffuses from cells into the surrounding culture medium, where it is rapidly used by the NanoLuc Enzyme to produce a luminescent signal. The signal correlates with the number of viable cells, making the assay well suited for cytotoxicity studies.
# Tox21 Assay Protocol Summary:
# The mixture of Hek293 cell suspension and reagents were dispensed at 600cells/6 ul/well in 1536-well tissue culture treated black solid bottom plates using a Multidrop dispenser. After the assay plates were incubated at a 37 C/5% CO2 incubator for 5 hours, 23 nL of compounds dissolved in DMSO, positive and negative controls was transferred to the assay plate by a pintool work station. The plates were incubated at 37 C for 40 hours. The luminescence intensity were measured at 0h, 8h, 16h, 24h, 32h and 40h time points using ViewLux plate reader during compound treatment.
# % is set by controls: 0 for no effect and ±100 for the full control effect; potency is the fitted concentration of half-maximal effect.
SMILES,"activity change, negative = cytotoxic",Potency
CC(C)COC(=O)COc1cc(Cl)c(Cl)cc1Cl,-16.6% (inactive),
C=C(C)c1ccccc1,4.69% (inactive),
Cc1ccc(NC(=O)N(C)C)cc1NC(=O)N(C)C,-1.14% (inactive),
CC(C)c1ccc(C(=O)N=C(N)N)cc1S(C)(=O)=O,8.39% [at 35.3 µM] (inactive),
CC(=O)OCCC1CCCCC1,5.19% (inactive),
Nc1nc(-c2ccc([N+](=O)[O-])cc2)cs1,-13.7% (inactive),
CC(=O)NCCO,8.15% (inactive),
CC(=O)NNC(C)=O,0.223% (inactive),
CSCC[C@H](NC(=O)[C@H](Cc1c[nH]c2ccccc12)NC(=O)CCNC(=O)OC(C)(C)C)C(=O)N[C@@H](CC(=O)O)C(=O)N[C@@H](Cc1ccccc1)C(N)=O,1.96% [at 35.3 µM] (inactive),
CCC(=O)OCc1ccc(OC)cc1,-0.44% (inactive),
CC[C@H]1OC(=O)[C@H](C)[C@@H](O[C@H]2C[C@@](C)(OC)[C@@H](O)[C@H](C)O2)[C@H](C)[C@@H](O[C@@H]2O[C@H](C)C[C@H](N(C)C)[C@H]2O)[C@](C)(O)C[C@@H](C)/C(=N\OCOCCOC)[C@H](C)[C@@H](O)[C@]1(C)O,-14.9% [at 35.3 µM] (inactive),
COc1cc(NC(C)CCCN)c2ncccc2c1 (stereo not given),-14.1% [at 35.3 µM] (inactive),
CCCCC(CC)COS(=O)(=O)O (stereo not given),4.14% (inactive),
O=C(Nc1ccc(C(=O)O)c(O)c1)c1ccccc1,7.66% [at 35.3 µM] (inactive),
O=C(c1ccccc1)c1ccc(O)cc1,-22.8% (inactive),
CC(=O)OC(C)C[N+](C)(C)C (stereo not given),-2.33% [at 35.3 µM] (inactive),
CC1C(C)(C)C2=C(C(=O)CCC2)C1(C)C (stereo not given),-12.1% (inactive),
C=CC(=O)O,2.15% [at 35.3 µM] (inactive),
CC[C@@H](CO)NCCN[C@@H](CC)CO,8.22% [at 35.3 µM] (inactive),
COc1ccc2nc(S(=O)Cc3ncc(C)c(OC)c3C)[nH]c2c1 (stereo not given),,21.6 µM (active) and inactive

SMILES,"activity change, negative = cytotoxic",Potency
CC(C)(C)C1(CCc2ccc(Cl)cc2)CO1 (stereo not given),-12.5% (inactive),
Nc1ccn([C@H]2CS[C@@H](CO)O2)c(=O)n1,-4.1% (inactive),
CC(C)c1ccc(C#N)cc1,,15.5 µM (active)
C[C@H](CS)C(=O)N1CCC[C@H]1C(=O)O,11.8% [at 35.3 µM] (inactive),
CC(C)C(O)C(C)(C)CO (stereo not given),,0.801 µM (active)
CC(=O)c1ccc[nH]1,-0.659% (inactive),
CCNc1nc(N)nc(Cl)n1,9.24% (inactive),
CC1=CC[C@@H]2C[C@H]1C2(C)C,2.23% [at 15.8 µM] (inactive),
Cc1oc(=O)oc1COC(=O)[C@@H]1N2C(=O)[C@@H](NC(=O)[C@H](N)c3ccccc3)[C@H]2SC1(C)C,7.51% [at 35.3 µM] (inactive),
O=C1[C@@H]2[C@H]3CC[C@H](C3)[C@@H]2C(=O)N1CCCCN1CCN(c2ncccn2)CC1,-1.24% [at 35.3 µM] (inactive),
C=Cc1ccc(OC(C)=O)cc1,21.5% (inactive),
CCCCCCCCCCCCCC(=O)OCC(O)CO (stereo not given),-2.75% (inactive),
CCCCC[C@H](O)/C=C/[C@H]1[C@H](O)CC(=O)[C@@H]1C/C=C\CCCC(=O)O,13.2% [at 35.3 µM] (inactive),
CCC(C)(C)C(=O)O,-0.981% (inactive),
CCC(CO)(CO)[N+](=O)[O-],0.347% (inactive),
O=C(O)c1cccc(Oc2ccccc2)c1,-2.03% (inactive),
O=C(O)CN1C(=O)c2cccc3cccc(c23)C1=O,7.56% [at 35.3 µM] (inactive),
CC1CCC(C(C)CS)CC1S (stereo not given),5.4% (inactive),
O=C(O)c1ccc(O)cc1O,-1.92% (inactive),
CC1CCCC(=O)C1=O (stereo not given),8.57% (inactive),
